The record followed here is PubChem BioAssay.

Unmarked numbers belong to inactive results. For some of these results: Results with a measured potency or affinity are listed apart. Active and inactive are the calls of the source. Unless noted, no rule for the calls is given here.

The nature of experiment [1]: antimalarial activity against Dd2 strain (AID 2302;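 active = growth inhibition above 50% at the single 2 µM test dose, taken to imply half-maximal potency below 2 µM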;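 also: 0% = DMSO untreated growth and 100% = chloroquine plus artemisinin killed control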). The note with it: P. falciparum Dd2 in RBCs, LDH growth readout, 72 h; at 2 µM; stronger effect = higher value.
A short description of experiment [2]: HepG2 cytotoxicity, primary screen, cytotoxicity control for P. falciparum antimalarial project, cell-based, ATP luminescence (AID 2303;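 active = inhibition above 50%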;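 also: 0% = DMSO wells and 100% = digitonin-killed cells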). Particulars: HepG2 viability, 24-48 h, at 10 µM, stronger effect = higher value.
The target in experiment [3] is L-lactate dehydrogenase (Plasmodium falciparum (isolate CDC / Honduras)) (UniProt Q27743). Kind of experiment: PfLDH activity inhibition – cell lysate, 3D7 strain, counter-screen for P. falciparum growth inhibition project (AID 2304).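 Also: 0% = vehicle and 100% = reference inhibitor.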 The note with it: P. falciparum 3D7 crude extract, LDH APAD/NBT absorbance; at 2 µM; stronger effect = higher value.
Chain of L-lactate dehydrogenase (Plasmodium falciparum (isolate CDC / Honduras)) (Q27743 whole entry, looked up): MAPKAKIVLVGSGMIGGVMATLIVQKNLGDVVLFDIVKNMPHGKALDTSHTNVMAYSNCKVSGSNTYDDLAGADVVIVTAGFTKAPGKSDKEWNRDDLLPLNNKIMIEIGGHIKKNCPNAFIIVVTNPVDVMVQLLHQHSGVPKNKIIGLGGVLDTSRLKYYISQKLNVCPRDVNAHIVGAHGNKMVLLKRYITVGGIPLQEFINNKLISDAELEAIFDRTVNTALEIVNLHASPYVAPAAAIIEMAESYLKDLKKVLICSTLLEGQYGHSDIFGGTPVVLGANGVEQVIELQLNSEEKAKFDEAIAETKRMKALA
Experiment [4] is described as follows: inhibition of 3D7 malaria parasite growth – strain 3D7 (AID 2306).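 Also: 0% = DMSO wells and 100% = chloroquine plus artemisinin control wells.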 The note with it: P. falciparum 3D7 erythrocytic growth, LDH absorbance, 72 h; at 2 µM; stronger effect = higher value.
Experiment [5] addresses Calcium-dependent protein kinase 1 (Plasmodium falciparum (isolate 3D7)) (UniProt P62344). Kind of experiment: PfCDPK1 kinase inhibitors, biochemical, TCAMS library (AID 1159585; cut-off not given, nearly all actives have IC50 up to about 0.98 µM;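 also: inhibitors leave more ATP so luminescence rises with inhibition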). The note with it: recombinant PfCDPK1, Kinase-Glo ATP depletion luminescence.
Experiment [6] concerns the target Plasmodium falciparum protein kinase 6 (PK6, PF3D7_1337100) (UniProt Q8IDW1). Kind of experiment: PfPK6 kinase inhibitors, biochemical, TCAMS library (AID 1159586). The note with it: recombinant PfPK6, Kinase-Glo ATP depletion luminescence.
Experiment [7] deals with Protein kinase 7 (PK7), Plasmodium falciparum 3D7 (PF3D7_0213400) (UniProt Q7YTF7). Kind of experiment: inhibition of Plasmodium PK7 catalytic activity – biochemical, TCAMS antimalarial set, Kinase-Glo luminescence (AID 1159587). The note with it: recombinant PfPK7, Kinase-Glo ATP depletion luminescence.
Chain of Protein kinase 7 (PK7), Plasmodium falciparum 3D7 (PF3D7_0213400) (Q7YTF7 1-343): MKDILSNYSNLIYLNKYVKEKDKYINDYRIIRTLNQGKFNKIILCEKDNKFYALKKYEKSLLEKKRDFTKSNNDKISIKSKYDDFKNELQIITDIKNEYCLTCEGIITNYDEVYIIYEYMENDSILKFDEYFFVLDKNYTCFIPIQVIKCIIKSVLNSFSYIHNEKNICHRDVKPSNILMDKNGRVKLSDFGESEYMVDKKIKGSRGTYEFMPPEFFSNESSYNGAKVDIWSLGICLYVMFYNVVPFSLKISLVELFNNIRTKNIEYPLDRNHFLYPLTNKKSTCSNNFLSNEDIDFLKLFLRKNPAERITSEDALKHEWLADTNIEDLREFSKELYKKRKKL
In experiment [8] the target is Calcium-dependent protein kinase 4 (Plasmodium falciparum (isolate 3D7)) (UniProt Q8IBS5). Kind of experiment: PfCDPK4 kinase inhibitors, biochemical, TCAMS library (AID 1159588; cut-off not given, nearly all actives have IC50 up to about 0.91 µM). The note with it: recombinant PfCDPK4, Kinase-Glo ATP depletion luminescence.
Chain of Calcium-dependent protein kinase 4 (Plasmodium falciparum (isolate 3D7)) (Q8IBS5 whole entry, looked up): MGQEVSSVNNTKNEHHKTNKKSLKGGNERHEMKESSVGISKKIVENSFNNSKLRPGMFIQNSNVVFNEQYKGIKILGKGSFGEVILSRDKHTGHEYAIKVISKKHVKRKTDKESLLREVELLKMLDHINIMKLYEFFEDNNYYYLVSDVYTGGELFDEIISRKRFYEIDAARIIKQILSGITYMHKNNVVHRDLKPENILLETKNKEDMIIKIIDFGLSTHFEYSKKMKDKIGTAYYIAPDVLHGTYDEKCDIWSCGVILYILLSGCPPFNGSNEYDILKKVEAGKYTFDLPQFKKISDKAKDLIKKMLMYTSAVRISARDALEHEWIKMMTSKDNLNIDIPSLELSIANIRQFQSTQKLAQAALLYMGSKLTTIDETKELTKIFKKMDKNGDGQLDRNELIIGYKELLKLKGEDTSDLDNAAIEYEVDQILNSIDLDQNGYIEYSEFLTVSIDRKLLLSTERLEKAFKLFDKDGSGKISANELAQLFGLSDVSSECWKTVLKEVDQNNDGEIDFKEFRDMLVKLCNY

Chain of Calcium-dependent protein kinase 1 (Plasmodium falciparum (isolate 3D7)) (P62344 whole entry, looked up): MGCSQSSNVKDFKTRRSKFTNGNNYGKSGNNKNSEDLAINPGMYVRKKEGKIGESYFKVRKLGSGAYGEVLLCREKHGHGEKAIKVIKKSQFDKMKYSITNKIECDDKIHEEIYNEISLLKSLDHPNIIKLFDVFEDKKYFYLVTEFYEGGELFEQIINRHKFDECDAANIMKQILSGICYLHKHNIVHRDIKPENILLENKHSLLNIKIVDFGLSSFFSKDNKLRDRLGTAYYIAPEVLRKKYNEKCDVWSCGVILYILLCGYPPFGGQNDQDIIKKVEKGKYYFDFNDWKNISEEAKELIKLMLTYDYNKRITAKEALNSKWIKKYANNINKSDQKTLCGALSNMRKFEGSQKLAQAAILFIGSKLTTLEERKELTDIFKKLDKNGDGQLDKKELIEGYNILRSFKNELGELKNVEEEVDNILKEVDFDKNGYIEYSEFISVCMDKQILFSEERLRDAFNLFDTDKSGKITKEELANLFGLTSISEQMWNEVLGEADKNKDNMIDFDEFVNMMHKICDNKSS
Chain of Plasmodium falciparum protein kinase 6 (PK6, PF3D7_1337100) (Q8IDW1 1-305): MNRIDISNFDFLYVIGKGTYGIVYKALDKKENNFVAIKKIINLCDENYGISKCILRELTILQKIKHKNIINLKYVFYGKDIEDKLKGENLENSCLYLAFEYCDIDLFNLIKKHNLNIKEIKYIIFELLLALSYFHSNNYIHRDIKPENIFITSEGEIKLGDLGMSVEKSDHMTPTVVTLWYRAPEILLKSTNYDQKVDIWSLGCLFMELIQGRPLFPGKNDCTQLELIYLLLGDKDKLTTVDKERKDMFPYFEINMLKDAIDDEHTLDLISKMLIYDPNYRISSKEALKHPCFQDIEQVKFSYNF

`Cc1ccc(CNC(=O)[C@H](Cc2ccccc2)Nc2cc(C)nc(NCCc3ccc(F)cc3)n2)cc1`: the values for the growth inhibition in experiment [1] and in experiment [4] were 22% and 98% (active), respectively. Also, the figures for the inhibition in experiment [2] and in experiment [3] were 10% and -3%, respectively. Also, the outcome in experiment [5], in experiment [6], in experiment [7] and in experiment [8] was inactive.

In the case of `COc1ccc2cc(C(C)NC3CCN(c4cccc(NC(=O)c5ccncc5)c4)CC3)ccc2c1` (stereo not given), the growth inhibition is 6% in experiment [1] and 91% (active) in experiment [4]. In addition, the inhibition in experiment [2] was 13%; in experiment [3] it was -1%. The outcome in experiment [5], in experiment [6], in experiment [7] and in experiment [8] was inactive.

As to `Cc1cc(-c2ccc(CNC3CCN(C)CC3)cc2)ccc1S(=O)(=O)NCc1ccccc1`, the values for the growth inhibition in experiment [1] and in experiment [4] were 97% (active) and 100% (active), respectively. In addition, the inhibition in experiment [2] is 52% (active); in experiment [3] it was 5%. Also, the outcome in experiment [5], in experiment [6], in experiment [7] and in experiment [8] was inactive.

Consider `COc1ccc(NS(=O)(=O)c2cc(NC(=O)Cn3ccccc3=O)ccc2N2CCCCC2)cc1`, for which the growth inhibition was 83% (active) in experiment [1] and 92% (active) in experiment [4]. Besides, the inhibition is 20% in experiment [2] and 1% in experiment [3]. Further, the result in experiment [5], in experiment [6], in experiment [7] and in experiment [8] was inactive.

As to `COc1ccc(N2C(N)=NC(N)=NC2(C)C)cc1`, the growth inhibition in experiment [1] is 29%; in experiment [4], 94% (active). Moreover, the inhibition in experiment [2] was 0%; in experiment [3], 4%. The result in experiment [5], in experiment [6], in experiment [7] and in experiment [8] was inactive.

With `Cc1cccc2[nH]c(-c3cccc(-c4ccc(CNCc5ccccc5)cc4)c3)nc12`, the growth inhibition in experiment [1] was 100% (active); in experiment [4] it was 99% (active). Further, the inhibition in experiment [2] is 33%; in experiment [3] it was -3%. Besides, the result in experiment [5], in experiment [6], in experiment [7] and in experiment [8] was inactive.

Consider `Cc1cc2nc(-c3ccc(C(=O)NCc4cccc(F)c4)cc3)[nH]c2cc1C`, for which the growth inhibition was 6% in experiment [1] and 91% (active) in experiment [4]. Besides, the inhibition in experiment [2] and in experiment [3] was -5% throughout. In addition, the outcome in experiment [5], in experiment [6], in experiment [7] and in experiment [8] was inactive.

For the compound `CC(C)NCc1cccc(-c2cccc(NC(=O)c3ccc(C#N)cc3)c2)c1`, the growth inhibition in experiment [1] was 20%; in experiment [4], 97% (active). Besides, the inhibition in experiment [2] is 18%; in experiment [3] it was 0%. Also, the outcome in experiment [5], in experiment [6], in experiment [7] and in experiment [8] was inactive.

Take `CCn1c(Sc2ccc(C#N)c([N+](=O)[O-])c2)nnc1-c1cc(OC)cc(OC)c1`: the growth inhibition is 82% (active) in experiment [1] and 93% (active) in experiment [4]. Also, the inhibition is 7% in experiment [2] and -2% in experiment [3]. Further, the result in experiment [5], in experiment [6], in experiment [7] and in experiment [8] was inactive.

With `CCc1ccc(NC(=O)N(CCCN2CCN(C)CC2)Cc2csc(-c3ccc(CNCc4ccccc4)cc3)n2)cc1`, the values for the growth inhibition in experiment [1] and in experiment [4] were 80% (active) and 99% (active), respectively. The results for the inhibition in experiment [2] and in experiment [3] were 17% and -1%, respectively. Besides, the outcome in experiment [5], in experiment [6], in experiment [7] and in experiment [8] was inactive.

For `CCCNC(=O)Nc1cc2cc(-c3ccc(CN4CCCC4)cc3)ccc2n2c(C)nnc12`, the growth inhibition in experiment [1] is 11%; in experiment [4], 93% (active). The inhibition in experiment [2] is 67% (active); in experiment [3], 0%. Also, the result in experiment [5], in experiment [6], in experiment [7] and in experiment [8] was inactive.

With `COc1cccc(CN2CCC3(CC2)CN(C(=O)Nc2ccc(Cl)c(Cl)c2)C3)c1`, the growth inhibition in experiment [1] was 2%; in experiment [4], 97% (active). Besides, the inhibition is 29% in experiment [2] and 2% in experiment [3]. In addition, the outcome in experiment [5], in experiment [6], in experiment [7] and in experiment [8] was inactive.

As to `Clc1ccccc1CN1CCC(NCc2cccc(-n3ccnc3)c2)CC1`, the growth inhibition is 43% in experiment [1] and 101% (active) in experiment [4]. The inhibition in experiment [2] was 6%; in experiment [3], -3%. Also, the result in experiment [5], in experiment [6], in experiment [7] and in experiment [8] was inactive.

Regarding `O=[N+]([O-])c1ccc(C(O)P(=O)(c2ccccc2)c2ccccc2)cc1` (stereo not given), the growth inhibition in experiment [1] is 1%; in experiment [4] it was 98% (active). Moreover, the inhibition in experiment [2] was 1%; in experiment [3], 0%. Besides, the result in experiment [5], in experiment [6], in experiment [7] and in experiment [8] was inactive.

In the case of `Cc1cccc(-c2ccc(NC(=O)Nc3ccc4nccc(N5CCN(C)CC5)c4c3)cc2C)n1`, the growth inhibition in experiment [1] was 95% (active); in experiment [4], 101% (active). For the same compound, the inhibition is 4% in experiment [2] and -3% in experiment [3]. Besides, the outcome in experiment [5], in experiment [6], in experiment [7] and in experiment [8] was inactive.

`Clc1cc(Nc2ncnc3sc(C#Cc4ncc[nH]4)cc23)ccc1OCc1ccccn1`: the growth inhibition in experiment [1] is 6%; in experiment [4] it was 101% (active). The inhibition in experiment [2] is 10%; in experiment [3] it was -3%. Further, the outcome in experiment [5], in experiment [6], in experiment [7] and in experiment [8] was inactive.

Turning to `COc1ccc(C2C(C(=O)Nc3ccc4c(c3)OCO4)c3cc(OC)c(OC)cc3C(=O)N2C)cc1` (stereo not given), the growth inhibition was 54% (active) in experiment [1] and 89% (active) in experiment [4]. Moreover, the inhibition in experiment [2] was 12%; in experiment [3], -4%. The result in experiment [5], in experiment [6], in experiment [7] and in experiment [8] was inactive.

Consider `CSc1cccc(NC(=O)Nc2ccc(I)c(OCCN(C)C)c2)c1`, for which the growth inhibition in experiment [1] was 19%; in experiment [4], 97% (active). Moreover, the figures for the inhibition in experiment [2] and in experiment [3] were 14% and -1%, respectively. For the same compound, the outcome in experiment [5], in experiment [6], in experiment [7] and in experiment [8] was inactive.

Turning to `COc1cccc(C23N=C(Nc4nc5ccccc5[nH]4)NC2(c2cccc(OC)c2)NC(Nc2nc4ccccc4[nH]2)=N3)c1` (stereo not given), the results for the growth inhibition in experiment [1] and in experiment [4] were 99% (active) and 101% (active), respectively. Also, the inhibition in experiment [2] is -9%; in experiment [3], 3%. The outcome in experiment [5], in experiment [6], in experiment [7] and in experiment [8] was inactive.

As for `COc1cc2nc(N3CCN(C(=O)c4ccc(N(C(=O)OC(C)(C)C)C(=O)OC(C)(C)C)cc4)CC3)nc(N)c2cc1OC`, the growth inhibition in experiment [1] is 19%; in experiment [4], 96% (active). Moreover, the inhibition is 12% in experiment [2] and 1% in experiment [3]. The outcome in experiment [5], in experiment [6], in experiment [7] and in experiment [8] was inactive.
